Source: PubChem BioAssay (NCI)
This is part of a sample that, as a whole, favours compounds with a hit. Of some 83,000 tested, about 20% had one in any assay.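 Method: cells in 96-well plates; compound added at one concentration; 48 h incubation; percent growth measured; values under 10 scored active.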 Unmarked numbers belong to inactive results. The source made the active and inactive calls.

What was measured:
Experiment in all cases: NCI-60 one-dose screen, 48 h (100 = growth as untreated, 0 = no growth, -100 = all killed)
Settings in all cases: 10 µM unless noted
NCI-H23 lung = system: NCI-H23 lung
NCI-H226 lung = system: NCI-H226 lung
NCI-H322M lung = system: NCI-H322M lung
HOP-62 NSCLC = system: HOP-62 NSCLC
NCI-H460 lung = system: NCI-H460 lung
HOP-92 NSCLC = system: HOP-92 NSCLC
NCI-H522 lung = system: NCI-H522 lung
A549/ATCC NSCLC = system: A549/ATCC NSCLC
786-0 renal = system: 786-0 renal
COLO 205 colon = system: COLO 205 colon

Row | Structure (SMILES) | growth (NCI-H23 lung) | growth (NCI-H226 lung) | growth (NCI-H322M lung) | growth (HOP-62 NSCLC) | growth (NCI-H460 lung) | growth (HOP-92 NSCLC) | growth (NCI-H522 lung) | growth (A549/ATCC NSCLC) | growth (786-0 renal) | growth (COLO 205 colon)
1 | C1=C(c2ccccc2)c2ccccc2C1 | 98.5% | 96.3% | 78.4% | 94% | 99.5% | 74.8% | 96% | 106% | 86.4% | –
2 | CCSc1nc2ccccc2o1 | 107% | 106% | 120% | 99.4% | 103% | 81.8% | 94.3% | 96.1% | 106% | 113%
3 | O/N=C1\c2ccccc2-c2ccc(F)cc21 | 99.4% | 82.5% | 92.5% | 95.9% | 98.9% | 94.7% | 100% | 100% | 104% | 73.7%
4 | N=C(N)Sc1cccc[n+]1[O-] | 55.6% | 78.7% | 68.9% | 79% | 21.8% | 104% | 37% | 54.5% | 76.7% | 39.8%
5 | O=[N+]([O-])c1ccc(C2N(Cc3ccc(Cl)cc3)CCN2Cc2ccc(Cl)cc2)cc1 | 97.5% | 95.1% | 75.5% | 94.5% | 101% | -1.91% (active) | 75.8% | 96% | 81.7% | –
6 | N#C/C(=N\Nc1ccc(Cl)cc1)C(=O)C1CC1 | 42.4% | 69.9% | 82.1% | 41.9% | 44.9% | 20% | 35.5% | 40.9% | 39.6% | 60.4%
7 | O=C1/C(=C/c2ccccn2)CCc2ccccc21 | 105% | 98.2% | 113% | 113% | 102% | 91.5% | 89.9% | 99.3% | 101% | –
8 | O=C1C=Cc2ccccc2/C1=C/c1nc(-c2ccccc2)oc1O | 82.1% | 73% | 90.6% | 88.1% | 98.5% | 103% | 90.3% | 107% | 107% | 87.5%
9 | Cn1ccc(=Nc2ccc(NC(=O)c3ccc(N=c4ccn(C)c5ccc([N+](=O)[O-])cc45)cc3)cc2)cc1 | 73.8% | 70% | 104% | 52.6% | 98.5% | 70.9% | 52.7% | 65.5% | 78.8% | 56.6%
10 | CCCCCCCCCCCCCCCC[N+]1(C)CCCC1c1cccnc1 (configuration not stated) | 25.3% | 41.4% | 88.7% | 53.7% | 23.6% | 5.98% (active) | 41.2% | 41.8% | 52.7% | -21.7% (active)
11 | C/C(=N\NC(=S)N1CC2CCC(CC2)C1)c1ccccn1 | 30.4% | 11.7% | 4.2% (active) | 24% | -3.66% (active) | 34.1% | 16.8% | 5.42% (active) | 3.86% (active) | 4.4% (active)
12 | COc1ccc(/C=C2/C(=O)ON=C2C)cc1 | 112% | 101% | 118% | 101% | 107% | 93.6% | 94.2% | 103% | 105% | 104%
13 | NCCCN(CCCN)CCCNCc1c2ccccc2c(CNCCCN(CCCN)CCCN)c2ccccc12 | 92.2% | 87.2% | 84.4% | 87.2% | 93.9% | 95.9% | 89.7% | 95.2% | 99.1% | 95.9%
14 | CC(C)(C)c1ccc(O)c(-c2ccccc2)c1 | 105% | 122% | 104% | 112% | 112% | 94.5% | 83.5% | 109% | 109% | 105%
15 | CCC1C[N+]2=C(c3cc(OC)c(OC)cc3CC2)c2c1cc1n2CCc2cc(OC)c(OC)cc2-1 (configuration not stated) | 43% | 65.7% | 98.6% | 55.9% | 21.5% | -2.62% (active) | 17% | 56.9% | 66.3% | -35.4% (active)
16 | CCCCCCCCCCCC(=O)OC(C)C(=O)NCCCC (configuration not stated) | 97.3% | 86% | 91.7% | 94% | 105% | 98.1% | 104% | 98.8% | 101% | 109%
17 | O=C1CSC(=S)N1Cc1cccnc1 | 101% | 109% | 85.7% | 78.4% | 106% | 83.9% | 36.8% | 95.4% | 44.6% | 53.6%
18 | O=C1C=CC(=O)N1c1cccc2c1CCCC2 | 106% | 96.4% | 91.9% | 105% | 109% | 84.2% | 11.6% | 104% | 105% | 49.1%
19 | NC(=S)Nc1ccc2c(c1)Cc1ccccc1-2 | 83.1% | 77.8% | 89.2% | 84.2% | 94.8% | 63.9% | 62.9% | 72.5% | 115% | 98.2%
20 | CCN(CC)CC(O)c1cc(-c2ccc(Cl)cc2)nc2cc(Cl)ccc12 (configuration not stated) | 70.8% | 78.5% | 79.2% | 54.6% | -0.34% (active) | 19.3% | -70.4% (active) | 14.6% | 46.3% | -73% (active)
21 | O=C(Cc1nc2cc(Cl)c(Cl)cc2nc1CC(=O)c1cccnc1)c1cccnc1 | 88.1% | 77.2% | 78.4% | 86.3% | 82.6% | 78% | 58.8% | 93.5% | 58.7% | 89.8%
22 | CCc1cnc2ccccc2c1/C=C/c1ccc(N(C)C)cc1 | 65.2% | 74.5% | 71.6% | 47.4% | 30.8% | 60.1% | 23.3% | 33% | 44% | 41.5%
23 | CCCCCCCCCCCCCCCCCC1=NCCCN1CCO | 106% | 103% | 101% | 90.7% | 105% | 95.5% | 103% | 94.7% | 104% | 108%
24 | O=C/C=C/c1ccc([N+](=O)[O-])cc1 | 96.7% | 101% | 104% | 104% | 106% | 117% | 97.3% | 93.4% | 102% | 115%
25 | CCOc1cc(F)c([N+](=O)[O-])cc1[N+](=O)[O-] | 38.9% | 95.3% | 103% | 93.8% | 106% | 72.1% | -55.7% (active) | 90.9% | 59.9% | -48.4% (active)
26 | CC(C)N=C(N)/N=C(\N)Nc1ccc2ccc3ccccc3c2c1 | -88.1% (active) | -67.6% (active) | -89.9% (active) | -84.5% (active) | -58.1% (active) | -68.6% (active) | -84.8% (active) | -65.2% (active) | -70.1% (active) | -92% (active)
27 | S=C1SCN(Cc2cccs2)CN1Cc1cccs1 | 107% | 104% | 99.4% | 122% | 101% | 79.9% | 46.7% | 96.8% | 102% | 108%
28 | CCOc1ccc(C(C[N+](=O)[O-])Sc2ccccc2N)cc1 (configuration not stated) | 10.2% | 78.6% | 88.2% | 92.1% | 58.9% | 82.7% | 85.3% | 62.9% | -63.2% (active) | 10.1%
29 | O=[N+]([O-])C=C(c1ccccc1)c1ccccc1 | 81.9% | 88.6% | 88% | 73.7% | 88.4% | 63.9% | 72.7% | 79.5% | 89.2% | 114%
